Assay outcomes from PubChem BioAssay.
Compounds with a hit are over-represented: about 11% of the library has one in this group of screens.
Pf growth 96h = P. falciparum growth inhibition at 96 hours; P. falciparum luciferase reporter growth, 96 h; Potency, µM (top dose mostly 28.7 µM), without a hit: at the top dose activity change, negative = inhibition, hits mostly inhibitors; 320,000 compounds, 6.9% hits; AID 504834
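Two-generation exposure (96 h) targets delayed-death phenotype. Reporter parasites carrying integrated firefly luciferase, in red cells at 2% hematocrit and 0.05% parasitemia final, kept at 37 C, 5% CO2; luminescence loss indicates inhibition.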
AMA1-RON2 inh = disrupts binding of P. falciparum AMA1 to RON2; Potency, µM (doses to about 58.2 µM), for inactives: at the highest dose activity change, negative = inhibition, hits mostly inhibitors; AID 720542; 360,000 compounds, 0.2% hits; AlphaScreen AMA1-biotinylated RON2 peptide binding;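 note: 0% = vehicle wells and -100% = peptide control; nearly all actives have a fitted effect of over 45% in size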
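AMA1 (3D7) with his tag at 25 nM final met compounds first, then biotinylated RON2 peptide at 25 nM; detection used donor plus acceptor beads, 10 µg/mL apiece, read by AlphaScreen after 30 min at room temperature.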
HCV inhibitor = HCV inhibition; Potency, µM (doses to about 41.8 µM), inactives show at the highest dose activity change, negative = inhibition, usual class: inhibitors; 340,000 compounds, 3.4% hits; Huh7.5.1 HCVcc-Cre infection, luciferase reporter, 44 h
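HCVcc-Cre virus at an moi near 0.5 was added right after compound to cells cultured 4 h from seeding (1,000 cells/well). Luciferase activity was determined 44 h later, 15 min after substrate addition at RT.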
Pf growth 48h = inhibits P. falciparum growth in the first generation, 48 h; AID 504832; 310,000 compounds, 5.9% hits; Potency, µM (highest dose often 28.7 µM), for the others: at the top dose activity change, negative = inhibition, actives largely listed as inhibitors; P. falciparum luciferase growth in erythrocytes, 48 h
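Parasite viability was followed by luminescence of a genomically integrated firefly luciferase. Cultures held 0.1% parasitemia at 2% hematocrit (final), incubated under 5% CO2 at 37 C.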
Numbers without * were called inactive; i = inactive; ? = inconclusive; . = no result given; ! = a repeat was not active; [ ] = dose if it differs, or a comment. Calls come from the whole dose curve; as a rule, active = well fitted curve in the direction sought with a large enough effect; inconclusive = small, poorly fitted or top-dose-only effect, or another doubt; inactive = no such curve, though single readings can be large; an effect the other way counts as inactive or inconclusive. Unless noted, % is set by controls: 0 for no effect and ±100 for the full control effect; potency is the fitted concentration of half-maximal effect.

SMILES	Pf growth 96h	AMA1-RON2 inh	HCV inhibitor	Pf growth 48h
Cc1ccc(C(CC(=O)O)Nc2nc(N3CCOCC3)nc(N3CCOCC3)n2)cc1 (stereo not given)	?	-3%[11.6 µM]	0%	32%
COc1ccc(CN(C(=O)c2snc(C(N)=O)c2N)C(CC(C)C)C(=O)NC2CCCCC2)cc1 (stereo not given)	?	19%	-6%	12µM*
CC(O)CNc1nc(NCc2ccccc2)c2cnn(C)c2n1 (stereo not given)	3%	5%	-8%	17%
COc1ccc(N2CCN(C3CCCN(S(=O)(=O)c4ccc(C)cc4C)C3)CC2)cc1 (stereo not given)	?	-7%	8.9µM*	?
CC(C)(C)Nc1nc(SCC(=O)Nc2ccccc2)nc(N2CCOCC2)n1	?	-22%	?	9.3µM*
COc1ccccc1CN1C[C@@H]2C[C@@H](c3[nH]c4c(C)cccc4c3C)N3CCC[C@@]23C1=O	12µM*	11%	-29%	6.6µM*
CC(C)C(C(=O)NC1CCCC1)N1CCN(c2ncccc2C#N)CC1 (stereo not given)	.	4%	.	.
CC1CCN(S(=O)(=O)c2ccc3c4c2CC(=O)N4CC(C)S3)CC1 (stereo not given)	12%	-13%	-17%	8.3µM*
Cc1cccc(NC(=O)CSc2nnc(-c3cc(C)[nH]n3)n2N)c1	?	-2%	5%	-21%
Cc1ccc(C(CCNC(C)c2cccs2)c2ccco2)cc1 (stereo not given)	?	0%	-7%	10µM*
O=C(NCCCN1CCOCC1)c1ccc2c(c1)N(Cc1ccccc1)C(=O)c1ccccc1S2=O (stereo not given)	7%	10%	-18%	?
Cc1ccc(C)c(N2CCN(C(=O)c3cc4ccccc4oc3=O)CC2)c1	9.3µM*	-3%	-20%	.
Cc1ccc(O)c(-c2cc(C(=O)Nc3cccnc3)[nH]n2)c1	2.9µM*	87%	-26%	3.7µM*
CC(NC(=O)c1ccc(C(C)(C)C)cc1)C(c1cccs1)N1CCOCC1 (stereo not given)	12µM*	-4%	-23%	13µM*
Oc1cc(CNCc2ccccc2)c(O)cc1CNCc1ccccc1	.	14%	13%	.
COCCn1c(CN2CCN(C(=O)c3ccco3)CC2)nc2c1c(=O)n(C)c(=O)n2C	?	24%	13%	9%
CC(C)(C)c1ccc(C(=O)N2CCN(C(=O)C3CCCCC3)CC2)cc1	10µM*	5%	-6%	?
CC(C)COc1ccc(CNC(=S)Nc2ccccc2)cc1Cl	?	78%	10µM*	-12%[0.00184 µM]
CCC(=O)N1N=C(c2ccccc2)CC1c1ccccc1 (stereo not given)	?	-4%	-22%	?
Nc1ccc(C(=O)OCC(=O)N2c3ccccc3Sc3ccccc32)cc1[N+](=O)[O-]	?	-5%	?	1%
COc1ccc2[nH]c(=O)c(CN(CC3CCCO3)C(=S)Nc3cccc(C)c3)cc2c1 (stereo not given)	25%	-5%	?	?
Cc1ccc(NC(=O)N2CCCC2C(=O)NCc2ccccc2Cl)cc1 (stereo not given)	2.6µM*	-6%	2%	-10%
CC(C)(C)OC(=O)N1CCC[C@H]1C(=O)O	8%	15%	30%	37%
Fc1ccc(Oc2ncccn2)c(F)c1	17%	0%	11%	12%
COC(=O)CSc1ncnc2c(C)csc12	-13%	?	-5%	41%
SMILES	Pf growth 96h	AMA1-RON2 inh	HCV inhibitor	Pf growth 48h
COC(=O)[C@]1(Cc2ccccc2)N[C@H](c2ccc(SC3CCCCC3)c(OC)c2)[C@@H]2C(=O)N(C)C(=O)[C@@H]21	.	-10%	?	.
CCCCCCCCCC(=O)N[C@@H]1c2cc(OC)c(OC)cc2C[C@H]1OCc1ccccc1	.	-5%	-1%	.
O=C(Nc1ccc2oc(-c3ccccc3)nc2c1)c1ccco1	?	2%	?	68%
O=C(/C=C/c1cccs1)N1CCC2(CC1)Oc1ccc(Cl)cc1C(=O)C21CC(c2ccccc2)=NO1 (stereo not given)	?	?	-16%	13µM*
CC(C)Cn1c(CN2CCN(C)C(CCO)C2)nc2ccccc21 (stereo not given)	9.3µM*	55%	3%	-2%
O=C(NCc1cc(Cl)cc(Cl)c1)c1csc(COCCO)n1	.	1%	.	.
CCN(CC)CCNC(=O)COc1ccc(OC)cc1	3%	-5%	-12%	?
Cc1cc(C(=O)Nc2ccccc2)c2ccccc2n1	13µM*	1%	-1%	11%
COCCCNC(=O)c1c[nH]c2ccc(S(=O)(=O)N3CCC4(CC3)OCCO4)cc2c1=O	-12%	5%	9%	?
CCN(CC)c1ccc(C(=O)OCc2cc(=O)oc3cc(O)ccc23)cc1	4.7µM*	-10%	22µM*	?
CCCn1ncc(CN2CCN(Cc3ccsc3)C(CCO)C2)c1C (stereo not given)	-10%	-7%	2%	17%
Cn1nc(C(F)(F)F)c(C(=O)Nc2ccc(F)cc2F)c1Sc1ccc(C(F)(F)F)cc1	8.3µM*	8%	-8%	?
COc1ccc(N2C(=O)C3C(c4ccc(C(=O)O)cc4)NC(Cc4ccccc4)(C(=O)O)C3C2=O)c([N+](=O)[O-])c1 (stereo not given)	2.9µM*	8%	4%	12%
CCc1nc2ccc(C(=O)N3CCN(C(=O)c4ccco4)CC3)cn2c1N(C)Cc1cccs1	.	-8%	.	.
CC(Oc1cccc(F)c1)c1ccnc2nc(/N=C/N(C)C)nn12 (stereo not given)	4%	10%	-19%	7%
COc1ccc(CCNC(=O)CS(=O)Cc2nc(-c3cccs3)oc2C)cc1OC (stereo not given)	8.3µM*	3%	-38%	?
O=C(c1cccc(C(F)(F)F)c1)N1CCOc2ccccc21	1%	15%	0%	13µM*
CC1C(c2ccccc2)=Nn2c(=O)n(-c3ccccc3)c(=O)n21 (stereo not given)	.	1%	.	.
CCOc1ccc(NC(=O)c2ccc(NS(=O)(=O)c3cccs3)cc2)cc1	0.83µM*	-11%	-13%	-3%
CCC1Cc2[nH]c(=S)[nH]c(=O)c2C(c2ccc(F)cc2)O1 (stereo not given)	.	102%	.	.
COc1ccc(CNS(=O)(=O)c2cc(CN3C(=O)c4cccnc4C3=O)ccc2OC)cc1	15µM*	21%	23%	9%
Cc1ccc(C(=O)C(C)CN2CCCCC2)cc1 (stereo not given)	13µM*	.	.	13µM*
COc1ccc2oc(C(=O)OC(C)C(=O)NC3(C#N)CCCCC3)c(C)c2c1 (stereo not given)	-2%	-10%	?	?
CCc1nccn1S(=O)(=O)c1ccc(Br)cc1Br	0.93µM*	-1%	9%	24%
C[C@]12CC[C@@H]3c4ccc(O)cc4CC[C@H]3[C@@H]1CC[C@@H]2O	?	0%	-6%[8.37 µM]	-22%
O=C(CCS(=O)(=O)c1cc2c(cc1Cl)NC(=O)CO2)NCc1ccc(F)cc1	?	11%	-10%	9%
CCC(=O)N/N=C/c1ccc(OS(=O)(=O)c2ccccc2)cc1	?	5%	-4%	10µM*
COc1ccc(Br)cc1C(C[N+](=O)[O-])c1c(N)n(C)c(=O)n(C)c1=O (stereo not given)	?	35%	4µM*	3.7µM*
CCN(CC)S(=O)(=O)c1cccc(NC(=O)COC(=O)C2=COCCO2)c1	-29%	4%[11.6 µM]	12%	-20%
